Rows were chosen to be rich in hits. Some 3.2% of all compounds tested hit in one or more screens of this group.
ERAP1 inh – human ERAP1 aminopeptidase inhibitors, primary screen, biochemical, single point, plate reader | Endoplasmic reticulum aminopeptidase 1 (Homo sapiens), Q9NZ08 | recombinant ERAP1, Leu-AMC fluorescence, 60 min | inhibition, % at 10.7 µM | 340,000 tested, 0.15% active | AID 652197, 2013;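 active means mean replicate inhibition of at least 30%, or all replicates individually reaching that 30% level; inactive means mean below 30% and not every replicate reaching it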;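 further: 0% = neutral control wells and 100% = L-leucinethiol positive control wells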
Target sequence (Q9NZ08 whole entry, looked up): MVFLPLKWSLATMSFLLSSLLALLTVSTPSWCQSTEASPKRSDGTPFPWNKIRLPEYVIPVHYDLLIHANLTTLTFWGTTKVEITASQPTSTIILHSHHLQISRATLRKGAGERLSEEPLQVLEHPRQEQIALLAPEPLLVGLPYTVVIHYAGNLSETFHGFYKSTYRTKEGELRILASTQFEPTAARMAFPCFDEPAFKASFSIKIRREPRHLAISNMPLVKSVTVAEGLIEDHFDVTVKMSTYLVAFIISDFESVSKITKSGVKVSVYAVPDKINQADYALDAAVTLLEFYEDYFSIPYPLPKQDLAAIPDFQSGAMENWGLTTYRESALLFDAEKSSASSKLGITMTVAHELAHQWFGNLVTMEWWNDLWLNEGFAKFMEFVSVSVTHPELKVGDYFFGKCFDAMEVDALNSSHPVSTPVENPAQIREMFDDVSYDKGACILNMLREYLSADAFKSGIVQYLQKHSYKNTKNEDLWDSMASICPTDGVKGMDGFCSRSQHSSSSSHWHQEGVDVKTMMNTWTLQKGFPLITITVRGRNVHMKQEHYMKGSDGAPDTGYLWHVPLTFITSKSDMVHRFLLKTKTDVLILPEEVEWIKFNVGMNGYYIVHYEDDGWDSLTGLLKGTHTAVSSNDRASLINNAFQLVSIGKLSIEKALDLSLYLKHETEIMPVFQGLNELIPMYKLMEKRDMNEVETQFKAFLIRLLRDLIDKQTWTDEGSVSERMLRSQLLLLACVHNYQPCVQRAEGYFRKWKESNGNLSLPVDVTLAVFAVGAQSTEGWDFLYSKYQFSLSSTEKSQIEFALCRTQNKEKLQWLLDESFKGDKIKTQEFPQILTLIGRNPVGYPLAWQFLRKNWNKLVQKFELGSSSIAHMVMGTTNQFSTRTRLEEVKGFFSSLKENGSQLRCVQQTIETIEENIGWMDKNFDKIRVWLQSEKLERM
Ecoli rRNA inh – reduced GFP signal of wild-type E. coli, primary screen, bacterial rRNA inhibitor project, GFP/RFP fluorescence, OD600, single point | E. coli WT GFP vs humanized-ribosome RFP mutants, 24 h; hits give low values; DMSO median 0, no signal -100 | GFP signal change (wild-type ribosome), % (test concentration not listed) | 350,000 tested, 1.6% active;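 active means significant combined selectivity score with lowered wild-type GFP, culture density cut under 30%, mutant RFP and density less affected; inactive means any of these conditions unmet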
CaV13 FRET inh – Primary screen for inhibitors of IQ motif and Ca2+-dependent inactivation inhibitor domain binding in CACNA1D, Förster resonance energy transfer in living cells, … | 340,000 tested, 0.098% active | HEK cells, CFP/YFP FRET ICDI-IQ, plate reader, 10 min; percent FRET-ratio fall versus neutral wells | inhibition, % at 12.3 µM;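 active means mean replicate inhibition of at least 30% and at least 1% of replicates passing that level; inconclusive means only one of the two criteria is met; inactive means neither criterion is met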;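 further: 0% = median of the neutral control wells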
PGC1a acetyl inh – inhibitors of PGC1a acetylation signal, primary screen, cell-based, U2OS, AlphaScreen, inhibitor mode. 350,000 tested, 0.17% active. AlphaScreen anti-acetyl-lysine; with virally co-expressed GCN5 acetyltransferase. inhibition, % at 15.6 µM;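 active means every replicate shows inhibition of at least 40%; inconclusive means mean inhibition at least 40% but some replicate below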;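 further: 0% = neutral control wells and 100% = positive control wells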
INS-1E GSIS act – GLuc luminescence reporter in INS-1E cells, primary screen for activators of glucose-dependent secretion of insulin; INS-1E GLuc reporter insulin secretion, 2-3 h; activation, % at 16.6 µM; AID 743287, 2014; 370,000 tested, 0.61% active;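 active means lowest replicate activation of at least 40%, so every replicate reaches that level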;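 further: 0% = median of neutral control wells and 100% = median of IBMX positive control wells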
DENV2 CPE rescue – inhibitors of DENV2 cytopathic effect, primary screen, cell-based, plate reader, single concentration; CPE inhibition, % at 9.99 µM; DENV2-infected cells, cytopathic effect rescue; 350,000 tested, 1.7% active; in the data active means CPE inhibition above about 20%, passing the limit was not always enough; inconclusive means no clear call, values can overlap the other calls; tested in BHK-21 cells;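 further: 0% = median of neutral control wells and 100% = median of positive control wells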
* marks the source's active call; other numbers are inactive results; u = inconclusive; x = no result shown; ! = not active in a repeat.

SMILES | ERAP1 inh | Ecoli rRNA inh | CaV13 FRET inh | PGC1a acetyl inh | INS-1E GSIS act | DENV2 CPE rescue
C[C@H](CO)N1C[C@H](C)[C@@H](CN(C)C(=O)Nc2ccc(C(F)(F)F)cc2)Oc2ncc(-c3cccnc3)cc2C1=O | 1.1 | 3.9 | x | 8.8 | -6.8 | 29.6*
C[N+]1(C2CCC3CCCC2C3O)CCCCC1 (stereo not given) | 46.1* | 18.9 | -6.8 | x | -10.9 | x
COc1ccc(CCNC(=O)C(=O)NN=C2CCCCCCC2)cc1OC | 2.8 | 9.1 | -2.4 | 3.6 | 58.9* | 3.0
Cc1cc(=O)c2ccc(C(F)(F)F)cc2[nH]1 | 6.8 | 28.4 | -14.7 | x | 0.5 | 1.6
Cc1c(C(=O)OCC(=O)N2CC(=O)Nc3ccccc32)oc2ccc(Br)cc12 | x | x | x | -3.3 | 72.9* | x
O=C(c1ccccc1NS(=O)(=O)c1ccc([N+](=O)[O-])cc1[N+](=O)[O-])N1O[C@@H]2C=C[C@H]1C2 | -9.1 | -9.1 | -5.0 | -6.6 | 48.6* | u
O=C1NC[C@H](c2ccccc2)OC(=O)[C@@H](Cc2ccc(F)cc2)CC/C=C/C[C@@H]1CC(=O)N(CCO)Cc1ccccc1 | -0.8 | -20.3 | -9.3 | 1.0 | -19.5 | 46.9*
COCC(=O)N(C)C[C@H]1Oc2cc(C#Cc3ccccc3)ccc2S(=O)(=O)N([C@@H](C)CO)C[C@H]1C | -3.6 | 4.5 | x | 4.0 | 21.1 | 8.7
COc1ccc(S(=O)(=O)Nc2ccc3c(c2)C(=O)N([C@H](C)CO)C[C@H](C)[C@H](CN(C)C(=O)Nc2ccc(C(F)(F)F)cc2)OCCCC[C@H](C)O3)cc1 | -3.4 | 5.0 | x | 0.4 | -5.9 | 75.7*
Cc1ccccc1N1CCN(Cc2ccc(Br)o2)CC1 | 1.8 | -27.1* | -2.4 | -4.2 | -20.5 | -3.4
Cc1ccc(S(=O)(=O)N2CC[C@@H]3[C@H]2c2cc(-c4cccc(C#N)c4)ccc2N(C)[C@H]3CO)cc1 | -3.8 | 0.1 | x | -4.8 | 0.8 | 1.5
C=CCN=C1CC(C)(C)C(C(=O)OC)C(O)=C1C(=O)CCC (stereo not given) | -2.4 | 6.9 | -4.6 | -2.7 | 72.5* | 7.3
COc1ccc(CN(C)C[C@@H]2Oc3ccc(NS(=O)(=O)c4ccc(F)cc4)cc3CC(=O)N([C@H](C)CO)C[C@@H]2C)cc1 | 1.3 | -0.1 | x | 5.6 | -13.2 | 23.5*
CC(C)c1ccc(NC2CCCN(C(=O)c3cccc(N4CCNC4=O)c3)C2)cc1 (stereo not given) | -0.4 | -12.2 | -2.3 | -18.1 | -2.1 | 29.1*
Cc1oc(-c2ccc(Cl)cc2)cc1C(=O)N1CCC1(C)C(=O)O (stereo not given) | 6.5 | -7.4 | -11.1 | 2.5 | -2.3 | 15.2
CCN(CC(=O)Nc1c(C(=O)OC)[nH]c2ccccc12)c1ccc2c(c1)OCO2 | x | x | x | -11.0 | x | x
COc1ccccc1NC(=O)N1CCCCN2[C@@H](CO)[C@@H](c3ccc(C#CC4CCCC4)cc3)[C@@H]2C1 | 3.0 | -57.2 | x | -31.3 | 55.2* | 2.1
O=C(Nc1ccccc1F)N[C@H]1CC[C@@H](CCNC(=O)C2CCC2)O[C@H]1CO | 1.9 | 1.6 | x | -12.2 | 12.5 | 2.5
CN(CC(=O)Nc1cccc(F)c1)C(=O)CCc1nc2ccccc2c(=O)[nH]1 | 49.3* | 13.9 | -3.4 | 14.3 | 3.3 | 3.4
Cn1c(/C(C#N)=C/Nc2ccccn2)nc2ccccc21 | x | x | -6.7 | 2.5 | x | x
Cc1ccc(S(=O)(=O)N2[C@@H](c3ccc(F)cc3)C(C(=O)O)=CC[C@H]2c2ccc3c(c2)OCO3)cc1 | 0.1 | -18.1 | -4.9 | x | 16.2 | -5.7
Cc1ccc(S(=O)(=O)Nc2cccc3c2O[C@@H](CN(C)C(=O)Nc2ccc4c(c2)OCO4)[C@H](C)CN([C@H](C)CO)C3=O)cc1 | -0.3 | 1.6 | x | 14.8 | -9.0 | -4.2
COc1ccccc1-c1c(C(F)(F)F)oc2cc(OS(C)(=O)=O)ccc2c1=O | 1.0 | -26.5* | -4.7 | -2.3 | -29.3 | -10.2
Cc1c(N(C)C)c(=O)n(-c2ccccc2)n1C | 5.3 | 5.7 | x | -30.4 | -6.1 | 51.1*
C[C@@H]1CN([C@@H](C)CO)C(=O)Cc2cc(NS(=O)(=O)c3ccc(Cl)cc3)ccc2O[C@@H]1CN(C)C(=O)NC1CCCCC1 | -0.6 | -2.9 | x | 1.3 | -8.0 | -5.1
SMILES | ERAP1 inh | Ecoli rRNA inh | CaV13 FRET inh | PGC1a acetyl inh | INS-1E GSIS act | DENV2 CPE rescue
C[C@@H]1CN([C@@H](C)CO)C(=O)c2cccc(NS(=O)(=O)c3ccc(F)cc3)c2O[C@@H]1CN(C)Cc1ccncc1 | 1.9 | 4.5 | x | 3.6 | 2.5 | 5.9
C[C@@H]1CCCCO[C@H](CN(C)Cc2ccc(Cl)c(Cl)c2)[C@@H](C)CN([C@@H](C)CO)C(=O)c2cc(NS(C)(=O)=O)ccc2O1 | 1.5 | -37.8 | x | x | -16.5 | -0.5
CCCCNc1nc(N)ncc1[N+](=O)[O-] | 2.4 | 0.5 | -13.8 | x | 55.2* | -3.4
COc1ccc(C(=O)C2CCN(CC(=O)Nc3cc(C)cc(C)c3)CC2)cc1 | -6.8 | -31.2 | -4.5 | x | -11.5 | 2.9
COc1ccc(CCNC(=O)c2nc(-c3cccs3)no2)cc1OC | 10.3 | -22.3* | 0.3 | x | -2.7 | -6.2
CC(=O)N(C)C[C@@H]1Oc2ncc(C#Cc3ccccc3)cc2C(=O)N([C@H](C)CO)C[C@@H]1C | -0.9 | 1.9 | x | 6.9 | -8.4 | 5.7
Cc1ccc(C(=O)NCC(=O)NCC(c2cccs2)N2CCOCC2)cc1C (stereo not given) | -3.5 | 3.0 | -4.5 | 18.9 | -0.2 | 93.4*
COc1ccc(S(=O)(=O)N(C)C[C@@H]2OCCCC[C@@H](C)Oc3ccc(NC(=O)c4ccccc4)cc3C(=O)N([C@H](C)CO)C[C@@H]2C)cc1 | -2.9 | 2.2 | x | 5.5 | -1.5 | 7.3
Cc1cc(C(=O)OCC(=O)NCCC(C)C)c2ccccc2n1 | x | x | -9.4 | 18.0 | x | x
COc1ccccc1-c1nn2c(-c3ccco3)nnc2s1 | 1.4 | -21.8* | -7.4 | 3.0 | 8.8 | x
C[C@@H]1CN([C@@H](C)CO)C(=O)c2cccc(NC(=O)C3CCOCC3)c2O[C@@H]1CN(C)CC1CCCCC1 | -3.0 | 3.8 | x | -0.5 | 25.9 | -4.8
CNC(=O)Nc1ccc(S(N)(=O)=O)cc1 | 1.4 | -2.6 | -9.4 | x | 14.4 | 1.6
C[C@@H]1CN([C@H](C)CO)S(=O)(=O)c2ccc(-c3cncnc3)cc2O[C@H]1CN(C)C | 1.3 | 8.5 | x | -5.2 | 6.8 | 34.5*
CCOC(=O)c1[nH]c2ccc(OC)cc2c1NC(=O)c1ccc2c(c1)OCO2 | x | x | -3.6 | -55.1 | x | x
CCc1cccc(NC(=O)C2CCCN2S(=O)(=O)c2ccc3c(c2)n(C)c(=O)c(=O)n3C)c1 (stereo not given) | 4.5 | 6.5 | -7.1 | -7.4 | 45.8* | -6.1
CCC(=O)Nc1ccc2c(c1)C(=O)N(C)[C@H]1CC[C@H](CC(=O)O)O[C@H]1CO2 | -1.5 | 4.3 | x | 2.7 | 5.4 | -1.4

Bioassay records deposited in PubChem by Broad Institute.
